Screening data as filed in PubChem.
AmpC inh no detg = blocks E. coli AmpC beta-lactamase in detergent-free assay. P00811. AmpC nitrocefin hydrolysis, absorbance 480 nm, 0.0001% Triton. Potency, µM (series often up to 57.1 µM), for the others: at the highest dose activity change, negative = inhibition, hits mostly inhibitors. hit rate 0.52% among 330,000;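 note: potency is the fitted concentration of half-maximal effect; plate controls were no compound for no effect and no enzyme for full effect; nearly all actives have a fitted effect of over 20% in size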
Target sequence (P00811 whole entry, looked up): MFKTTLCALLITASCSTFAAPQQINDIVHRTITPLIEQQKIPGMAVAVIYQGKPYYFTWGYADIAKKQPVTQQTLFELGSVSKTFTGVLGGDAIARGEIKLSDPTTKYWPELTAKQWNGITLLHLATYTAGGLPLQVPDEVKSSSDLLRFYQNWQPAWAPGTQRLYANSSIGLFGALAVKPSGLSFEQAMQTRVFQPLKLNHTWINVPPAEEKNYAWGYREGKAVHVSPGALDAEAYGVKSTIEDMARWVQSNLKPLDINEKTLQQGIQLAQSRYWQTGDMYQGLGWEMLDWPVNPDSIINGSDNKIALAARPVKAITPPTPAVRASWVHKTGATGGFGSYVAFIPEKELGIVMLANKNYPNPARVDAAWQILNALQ
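20 mM phosphate pH 7.0 + 0.01% (detergent screen) or 0.0001% Triton X-100; 5.3 nM AmpC reagent; cpd preinc 15 min RT; nitrocefin (800 uM stock) to start; A480 q20 s × 4 min; Activity was normalised to no-enzyme and no-compound control wells.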
Cycloheximide cs = counter-screen for Shiga toxin inhibitors: cycloheximide protein synthesis inhibition; cell reporter, cycloheximide protein synthesis inhibition counterscreen; max response, %; hit rate 12% among 300,000; AID 2314; in the data active = max response mostly above about 13%, no sharp cut-off; inactive = mostly below about 14%; note: read at 38.3 µM for the half of the compounds with a filed dose; 0% is about no effect
NS1 inh = influenza NS1 inhibition. Potency, µM (titrated, usually from 46.1 µM), for the others: at the highest dose activity, positive = more growth. hit rate 0.4% among 270,000. AID 2326; calls by dose curve; note: potency is the fitted concentration of half-maximal effect; actives are rising curves; nearly all actives have a fitted effect of over 50% in size
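Recovery from NS1-induced slow growth read by OD600 in budding yeast switched to galactose assay medium (pH 6.0, -URA) at 1:100 dilution. Compound 23 nl per well; the matching strain lacking NS1 serves as control.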
AmpC detergent = AmpC beta-lactamase inhibition with detergent present. AmpC hydrolysis of nitrocefin, absorbance 480 nm, 0.01% Triton. Potency, µM (highest dose often 114 µM), for inactives: top-dose activity change, negative = inhibition, usual class: inhibitors. hit rate 0.041% among 370,000. AID 485294;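 note: potency is the fitted concentration of half-maximal effect; 0% = no-compound wells and -100% = no-enzyme wells; nearly all actives have a fitted effect of over 25% in size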
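20 mM phosphate pH 7.0 + 0.01% (detergent screen) or 0.0001% Triton X-100; 5.3 nM AmpC reagent; cpd preinc 15 min RT; nitrocefin (800 uM stock) to start; A480 q20 s × 4 min; Activity was normalised to no-enzyme and no-compound control wells.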
Shiga inhibitor = Shiga toxin inhibition; Vero cells, Shiga toxin protein synthesis inhibition reporter; inhibition, % at 38.7 µM; hit rate 9.2% among 290,000; AID 2315; in the data active = inhibition mostly above about 28%, no sharp cut-off; inactive = mostly below about 43%; note: 0% is about no effect
* hit, by the source's call; u = inconclusive; x = not tested or not shown. The sample as a whole holds a higher share of hits than the screen did. Unless noted, calls come from the whole dose curve; as a rule, active = well fitted curve in the direction sought with a large enough effect; inconclusive = small, poorly fitted or top-dose-only effect, or another doubt; inactive = no such curve, though single readings can be large; an effect the other way counts as inactive or inconclusive.

SMILES	AmpC inh no detg	Cycloheximide cs	NS1 inh	AmpC detergent	Shiga inhibitor
COc1ccc2cc(C(=O)N3CCc4ccccc43)[nH]c2c1	-18.0%	33.6*	-11.7%	-0.6%	99.8*
Cc1nn(C)c(C(=O)Nc2ccc3c(c2)OCO3)c1[N+](=O)[O-]	-13.3%	21.0*	4.6%	-9.1%	36.4
CC(=O)c1ccc(NC(=O)C2C3C=CC(O3)C2C(=O)O)cc1 (stereo not drawn)	-10.3%	13.0	0.2%	1.0%	5.9
COc1ccccc1NC(=O)CSc1ncc2c(n1)-c1ccccc1N(Cc1ccccc1C)S2(=O)=O	x	x	x	-1.5%	x
C/C(=C\C(=O)OCCCCCCCCC(=O)O)C[C@@H]1OCC(C[C@H]2O[C@H]2[C@@H](C)[C@H](C)O)[C@@H](O)[C@H]1O (stereo partly drawn)	x	0.7	x	x	-4.8
Cc1ccc(NC(=O)c2ccc(OC(=O)COc3cccc(Cl)c3)cc2)cc1	-16.9%	36.0*	3.0%	-8.9%	50.9*
Cc1cccc(NC(=O)c2cc3c(=O)n(Cc4cccnc4)ccc3nc2C)c1	x	x	x	3.7%	x
COc1ccc(S(=O)(=O)NNC(=O)Cc2csc(C)n2)cc1[N+](=O)[O-]	-19.7%	x	x	-0.5%	x
O=c1c2ccccc2nc(/C=C/c2ccc3c(c2)OCO3)n1CCCO	113.1%	23.9*	-6.8%	-1.7%	46.7
COc1ccc(S(=O)(=O)N2CCCCC2)cc1NC(=O)c1ccc(Cl)nc1	-16.5%	x	x	9.2%	x
COc1ccc(NC(=O)c2ccc3ccccc3n2)cc1S(=O)(=O)N1CCCCC1	-31.7%	37.7*	-14.6%	-7.1%	44.2
CC1CCN(S(=O)(=O)c2cn(CC(=O)Nc3ccc(F)c(Cl)c3)c(=O)c3ccccc23)CC1	x	x	x	18.9%	x
O=C(CSc1nnc(-c2ccccn2)o1)Nc1ccccc1	-10.5%	20.2	-5.2%	-4.1%	64.9*
O=C(c1ccc(Cl)cc1)C1CCCN(Cc2ccon2)C1 (stereo not drawn)	-0.1%	-0.9	3.7%	4.5%	-4.7
C/C(=N\NC(=O)C1CCCN(S(=O)(=O)c2ccccc2)C1)c1ccccn1 (stereo not drawn)	3.16µM*	5.1	-0.1%	1.2%	12.8
Cc1cc2nc(-c3ccc(SCc4ccc(C(=O)O)cc4)nc3)[nH]c2cc1C	-25.7%	37.1*	-5.2%	-3.8%	44.7*
CCOc1ccc(Br)cc1CNCCSc1nnnn1-c1ccccc1	x	x	x	6.7%	x
COc1ccc(-c2csc(NC(=O)c3nc(-c4ccccc4)oc3C)n2)cc1	-23.0%	13.7	-2.1%	0.8%	-4.2
CN(C)c1ccc(CNC(=O)c2ccc(Cn3c(=O)c4cccn4c4cccnc43)cc2)cc1	x	x	x	12.1%	x
O=C(CN1CCOCCOCCOCCOCC1)Nc1ccccc1	-12.2%	25.5*	-1.6%	u	48.0*
CCc1nnc(NC(=O)CSc2nc3ccccc3s2)s1	-30.0%	3.0	-14.2%	0.6%	-7.5
Nn1c(SCc2ccccc2)nc2ccccc21	-24.3%	68.5*	-1.1%	-8.2%	68.8*
O=C(NCc1ccccc1Cl)c1ccc2c(c1)N(Cc1ccccc1)C(=O)CS2	x	x	x	3.9%	x
COc1cccc(C(=O)N(c2ccc(C)cc2)C2C=CS(=O)(=O)C2)c1 (stereo not drawn)	-18.3%	-1.0	x	0.0%	-10.4
CCOC(=O)CCCC(=O)N1CCOCCOCCN(C(=O)CCCC(=O)OCC)CCOCCOCC1	-5.7%	43.4*	-4.2%	0.4%	62.6*
SMILES	AmpC inh no detg	Cycloheximide cs	NS1 inh	AmpC detergent	Shiga inhibitor
CCN(CC)C(=O)Cn1c(=O)n(-c2ccc(C)c(C)c2)c(=O)c2c3c(sc21)CCCCC3	x	x	x	4.9%	x
Fc1ccc2nc3[nH]c4ccccc4c3nc2c1	-24.3%	43.7*	-30.8%	-6.1%	61.9*
Cn1c(SCc2cccc3ccccc23)nnc1-c1ccco1	0.2%	6.2	-62.8%	0.7%	6.2
CC(C)COc1ccc(/C(=N/O)c2ccccc2)cc1	-17.2%	29.7*	1.8%	-11.6%	38.3
Cc1cnc2c3c(cc(Cl)c2c1)-c1ccccc1S(=O)(=O)N3	x	72.7*	x	x	54.0*
COc1ccccc1C(C#N)N1N=C(C)CC1(C)C (stereo not drawn)	-7.0%	-1.6	-0.8%	-6.9%	-6.0
Cc1occc1C(=O)NNC(=O)c1ccccc1C(=O)O	-20.6%	24.1*	7.5%	-1.3%	69.3*
C/C(=N\NC(=O)c1ccc(Cl)cc1)c1ccc(N2CCOCC2)cc1	-20.2%	24.9*	-11.1%	u	20.2
O=C(N/N=C/c1cn(-c2ccccc2)nc1-c1ccccc1)c1ccco1	-19.7%	20.8*	3.2%	-6.9%	42.0*
Nn1c(SCc2ccccc2)nnc1-c1ccco1	-10.9%	9.3*	-21.0%	u	1.7
